Legend:
Test in all cases: relative growth (AUC of 72 h growth curve relative to DMSO control, dAUC) (ratio); higher = more growth (less inhibition), active = hit call of the paper
Conditions in all cases: 20 µM;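 active = growth AUC significantly below the DMSO wells by Dunnett test; inactive = the rest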
[1] = system: Aeromonas 1 (Aeromonas sp. AE235)
Method in brief: (§1)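 For relative growth (dAUC), the spline-integrated area under the growth curve was divided by the mean of the DMSO controls. Results were averaged over three biological replicates. Each replicate used a 1:100 dilution, into 96-well plates holding each chemical at 20 µM (1% DMSO), of isolates from Icelandic stream sediments and Silwood Park soil or whole sediment communities that had been grown to carrying capacity in Luria–Bertani medium. Plates were shaken briefly before each hourly A600 reading over 72 h.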

[2] = system: Aeromonas 2 (Aeromonas sobria)
Method in brief: as §1

[3] = system: Aeromonas 3 (Aeromonas popoffii)
Method in brief: as §1

[4] = system: Argrobacterium 1 (Agrobacterium sp.)
Method in brief: as §1

[5] = system: Arthrobacter 1 (Arthrobacter humicola)
Method in brief: as §1

[6] = system: Arthrobacter 2 (Arthrobacter humicola)
Method in brief: as §1

[7] = system: Arthrobacter 3 (Arthrobacter sp.)
Method in brief: as §1

Community 10 = system: Community 10
Method in brief: as §1

Community 4 = system: Community 4
Method in brief: as §1

Community 6 = system: Community 6
Method in brief: as §1

Community 7 = system: Community 7
Method in brief: as §1

Community 8 = system: Community 8
Method in brief: as §1

Community 9 = system: Community 9
Method in brief: as §1

[8] = system: Flavobacterium 1 (Flavobacterium glaciei)
Method in brief: as §1

[9] = system: Flavobacterium 2 (Flavobacterium succinicans)
Method in brief: as §1

[10] = system: Hymenobacter 1 (Hymenobacter glaciei)
Method in brief: as §1

[11] = system: Microbacterium 1 (Microbacterium arborescens)
Method in brief: as §1

[12] = system: Neobacillus 1 (Neobacillus soli)
Method in brief: as §1

[13] = system: Oryzobacter 1 (Oryzobacter terrae)
Method in brief: as §1

[14] = system: Paenibacillus 1 (Paenibacillus castaneae)
Method in brief: as §1

Compound	relative growth [1]	relative growth [2]	relative growth [3]	relative growth [4]	relative growth [5]	relative growth [6]	relative growth [7]	relative growth (Community 10)	relative growth (Community 4)	relative growth (Community 6)	relative growth (Community 7)	relative growth (Community 8)	relative growth (Community 9)	relative growth [8]	relative growth [9]	relative growth [10]	relative growth [11]	relative growth [12]	relative growth [13]	relative growth [14]
CC1(C)C(C=C(Cl)Cl)C1C(=O)OC(C#N)c1ccc(F)c(Oc2ccccc2)c1 (stereo not given)	0.997 (inactive)	1 (inactive)	1.07 (inactive)	1.03 (inactive)	1.19 (inactive)	0.879 (inactive)	0.946 (inactive)	0.911 (inactive)	0.954 (inactive)	0.928 (inactive)	0.868 (inactive)	1.06 (inactive)	0.995 (inactive)	1.02 (inactive)	0.998 (inactive)	1.03 (inactive)	1.04 (inactive)	0.981 (inactive)	1.14 (inactive)	0.826 (inactive)
CON(C)C(=O)Nc1ccc(Cl)c(Cl)c1	0.924 (inactive)	0.996 (inactive)	0.996 (inactive)	0.869 (inactive)	0.952 (inactive)	0.595 (active)	0.929 (inactive)	1.03 (inactive)	0.943 (inactive)	0.995 (inactive)	1.01 (inactive)	1.07 (inactive)	1.03 (inactive)	1.01 (inactive)	0.923 (inactive)	0.961 (inactive)	1.05 (inactive)	0.908 (inactive)	1.04 (inactive)	1 (inactive)
Cc1cc(C(C#N)c2ccc(Cl)cc2)c(Cl)cc1NC(=O)c1cc(I)cc(I)c1O (stereo not given)	0.979 (inactive)	0.788 (active)	0.96 (inactive)	0.833 (inactive)	0.0129 (active)	0.011 (active)	0.0114 (active)	0.677 (inactive)	0.631 (active)	0.454 (active)	0.817 (inactive)	0.725 (inactive)	0.394 (active)	0.0126 (active)	0.794 (active)	0.00496 (active)	0.99 (inactive)	0.729 (active)	0.00516 (active)	0.325 (active)
O=C1c2ccccc2C(=O)N1SC(Cl)(Cl)Cl	1.04 (inactive)	0.951 (inactive)	0.992 (inactive)	1.04 (inactive)	1.04 (inactive)	0.994 (inactive)	1.1 (inactive)	0.818 (inactive)	0.962 (inactive)	0.721 (inactive)	0.943 (inactive)	0.913 (inactive)	1.01 (inactive)	1.05 (inactive)	0.983 (inactive)	1.11 (inactive)	1.02 (inactive)	1.07 (inactive)	0.988 (inactive)	1.02 (inactive)
CC(C)CC(C)c1sccc1NC(=O)c1cn(C)nc1C(F)(F)F (stereo not given)	0.935 (inactive)	0.946 (inactive)	0.994 (inactive)	0.855 (inactive)	0.87 (inactive)	0.885 (inactive)	0.936 (inactive)	0.715 (inactive)	0.78 (inactive)	0.806 (inactive)	1.06 (inactive)	1.01 (inactive)	0.916 (inactive)	1.02 (inactive)	0.921 (inactive)	0.945 (inactive)	0.937 (inactive)	0.924 (inactive)	1.2	0.906 (inactive)
CC[C@H](C)[C@H]1O[C@]2(C=C[C@@H]1C)C[C@@H]1C[C@@H](C/C=C(\C)[C@@H](O[C@H]3C[C@H](OC)[C@@H](O[C@H]4C[C@H](OC)[C@@H](O)[C@H](C)O4)[C@H](C)O3)[C@@H](C)/C=C/C=C3\CO[C@@H]4[C@H](O)C(C)=C[C@@H](C(=O)O1)[C@]34O)O2.CO[C@H]1C[C@H](O[C@H]2[C@H](C)O[C@@H](O[C@@H]3/C(C)=C/C[C@@H]4C[C@@H](C[C@]5(C=C[C@H](C)[C@@H](C(C)C)O5)O4)OC(=O)[C@@H]4C=C(C)[C@@H](O)[C@H]5OC/C(=C\C=C\[C@@H]3C)[C@]54O)C[C@@H]2OC)O[C@@H](C)[C@@H]1O	0.949 (inactive)	0.927 (inactive)	1.06 (inactive)	1.11 (inactive)	0.181 (active)	0.00817 (active)	0.16 (active)	0.898 (inactive)	0.808 (inactive)	0.662 (active)	1.17 (inactive)	0.963 (inactive)	0.624 (active)	0.139 (active)	0.975 (inactive)	0.9 (inactive)	0.963 (inactive)	0.893 (inactive)	0.286 (active)	0.317 (active)
CC(COc1ccc(Oc2ccccc2)cc1)Oc1ccccn1 (stereo not given)	1.04 (inactive)	0.997 (inactive)	1.08 (inactive)	1.09 (inactive)	1.11 (inactive)	0.937 (inactive)	0.925 (inactive)	1.01 (inactive)	1.08 (inactive)	1.07 (inactive)	1.05 (inactive)	1.06 (inactive)	1.04 (inactive)	0.975 (inactive)	1.02 (inactive)	1.07 (inactive)	1.05 (inactive)	1.09 (inactive)	1.11 (inactive)	1.05 (inactive)
CCNC(=O)NC(=O)/C(C#N)=N/OC	0.983 (inactive)	0.967 (inactive)	0.988 (inactive)	1.01 (inactive)	0.901 (inactive)	0.894 (inactive)	0.975 (inactive)	1.03 (inactive)	0.963 (inactive)	1 (inactive)	1.13 (inactive)	1.02 (inactive)	0.993 (inactive)	1.01 (inactive)	0.994 (inactive)	1.02 (inactive)	0.986 (inactive)	0.997 (inactive)	0.977 (inactive)	0.994 (inactive)
